The record followed here is PubChem BioAssay AID720648 (The Scripps Research Institute Molecular Screening Center, 2013).

One may read the inhibition as the change of the read-out against control, counted positive when it falls.

In all, about 370,000 compounds went through this assay and about 3,100 (0.84%) were called active.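 Rule for the calls: active = inhibition above the mean of compounds lying between control limits plus 3 SD, set per campaign (cut at about 8.5% in these data); inactive = the rest.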 The sample as a whole holds a higher share of actives than the screen did.

This experiment deals with Disintegrin and metalloproteinase domain-containing protein 17 (Homo sapiens) (UniProt P78536). The experiment can be described thus: ADAM17 inhibitors, primary screen, biochemical, QFRET (AID 720648).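 Note: 0% = DMSO-only wells as the low control.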 The note with it: recombinant ADAM17, EDANS/DABCYL FRET peptide cleavage; at 6.95 µM; active compounds read high.
Chain of Disintegrin and metalloproteinase domain-containing protein 17 (Homo sapiens) (P78536 215-824 limits assumed): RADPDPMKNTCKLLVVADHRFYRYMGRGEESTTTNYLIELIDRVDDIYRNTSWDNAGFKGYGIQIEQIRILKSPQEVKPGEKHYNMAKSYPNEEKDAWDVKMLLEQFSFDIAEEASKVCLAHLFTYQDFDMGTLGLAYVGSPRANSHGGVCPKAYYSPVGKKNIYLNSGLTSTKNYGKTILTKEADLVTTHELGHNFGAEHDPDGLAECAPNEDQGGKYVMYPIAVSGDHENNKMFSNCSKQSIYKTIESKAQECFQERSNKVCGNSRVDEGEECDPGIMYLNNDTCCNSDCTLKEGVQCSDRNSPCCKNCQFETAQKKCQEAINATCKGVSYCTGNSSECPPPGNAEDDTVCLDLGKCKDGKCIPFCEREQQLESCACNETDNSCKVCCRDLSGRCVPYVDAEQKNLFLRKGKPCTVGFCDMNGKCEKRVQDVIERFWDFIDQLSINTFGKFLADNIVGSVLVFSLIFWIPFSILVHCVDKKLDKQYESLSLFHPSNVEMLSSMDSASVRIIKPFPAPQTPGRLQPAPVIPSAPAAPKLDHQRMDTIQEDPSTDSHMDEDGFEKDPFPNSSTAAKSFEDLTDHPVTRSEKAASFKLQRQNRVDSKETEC
On to `CCCCC(=O)N[C@@H]1CC[C@@]23CCCN2C(=O)CCC[C@H]3[C@H]1C`, for which the inhibition was -6.42% (inactive).

Turning to `COC(=O)c1c(C)oc(C)c1S(=O)(=O)NCc1ccc(Cl)cc1`, the inhibition was -1.53% (inactive).

In the case of `COc1ccc(C2C(C#N)=C(N)Oc3n[nH]c(C)c32)cc1CN1CCN(c2ccc(F)cc2)CC1` (centres undefined), the inhibition was 0.41% (inactive).

In the case of `CCOC(=O)[C@]12CCCC=C1N(Cc1ccc(OC)cc1)C(=O)[C@@H]2CC(=O)N1CCOCC1`, the inhibition was -0.05% (inactive).

As for `S=C(NCc1ccc(Cl)cc1)NC12CC3CC(CC(C3)C1)C2`, the inhibition was 14.9% (active).

As to `CC(=O)NC(Cc1ccccc1)C(=O)NC1CCN(c2ncccc2[N+](=O)[O-])CC1` (centres undefined), the inhibition was -2.81% (inactive).

In the case of `O=C(CSc1nnc(-c2cccc(Cl)c2)n1Cc1ccco1)Nc1ccc(OCc2ccccc2)cc1`, the inhibition was 4% (inactive).

As to `COC(=O)[C@]12C[C@H](CC(=O)NCCCN3CCCC3=O)C(=O)N(CCc3ccc(OC)c(OC)c3)C1=C[C@H](COCc1ccccc1)O[C@@H]2C`, the inhibition was -6.14% (inactive).

In the case of `O=C(c1ccccc1)N1CCN(c2ccc([N+](=O)[O-])c(NCc3ccco3)c2)CC1`, the inhibition is 9.15% (active).

Consider `O=C1[C@H]2[C@@H](c3ccc(C(F)(F)F)cc3)N[C@]3(CCCN(Cc4ccc(Br)cc4)C3=O)[C@H]2C(=O)N1Cc1ccccc1`, for which the inhibition was 13.7% (active).

Take `Cc1cc(C)cc(NS(=O)(=O)c2ccc(Oc3ncc(C(F)(F)F)cc3Cl)cc2)c1`: the inhibition is 10.8% (active).

In the case of `COC(C(=O)Nc1ccc(S(=O)(=O)Nc2ccc(C)c(C)c2)cc1)c1ccccc1` (centres undefined), the inhibition is 9.01% (active).

On to `CCN(C(=O)[C@@H](C1CC1)[C@@H](O)c1ccc2ccccc2c1)c1ccccc1`, for which the inhibition was -1.62% (inactive).

Regarding `C[C@@H]1CN([C@@H](C)CO)C(=O)c2cccc(NC(=O)Nc3cccc4ccccc34)c2O[C@H]1CN(C)S(=O)(=O)c1ccccc1F`, the inhibition was -10.5% (inactive).

In the case of `COc1ccc(-c2ccc(CN3C(CC(C)C)C(=O)N(Cc4cn(CC5CCCCC5)nn4)CCS3(=O)=O)cc2)cn1` (centres undefined), the inhibition was 3.81% (inactive).

As to `CC(C)(C)c1ccc(S(=O)(=O)NCC2CCN(C(=O)C(=O)c3cc4ccccc4o3)CC2)cc1`, the inhibition is 9.75% (active).

Turning to `Cn1nc(C(F)(F)F)c2cc(C(=O)N3CCOCC3)sc21`, the inhibition is -1.03% (inactive).

With `CC(C)c1ccc(NC(=S)NC2CC3C=CC2C3)cc1` (centres undefined), the inhibition was 1.36% (inactive).

Turning to `Cc1cccc(OCCCC(=O)Nc2ccc(S(=O)(=O)N3CCCC3)cc2)c1`, the inhibition was 3.89% (inactive).

In the case of `CCOc1ccc(S(=O)(=O)NCCSc2ccccc2)cc1`, the inhibition is 6.1% (inactive).

Take `Cc1ccc(S(=O)(=O)N2CCN(C(=O)COC(=O)c3c(C)cc(C)cc3C)CC2)c(C)c1`: the inhibition is 19.5% (active).

On to `COc1ccc(-n2c(COc3ccc(C)cc3)nnc2SCC(=O)Nc2ccc(Oc3ccccc3)cc2)cc1`, for which the inhibition was -2.03% (inactive).

As for `Cc1ccc(C)c(NC(=S)NNC(=S)Nc2ccc(C(C)C)cc2)c1`, the inhibition was 11% (active).

For the compound `CN(C)Cc1cn(-c2ccc(-c3noc4c3C(=O)N(CC(=O)N3CCOCC3)CC4)cc2)nn1`, the inhibition is -1.12% (inactive).

Take `O=C(CCNS(=O)(=O)c1ccccc1C(F)(F)F)NCc1ccc2c(c1)OCO2`: the inhibition was -0.25% (inactive).

For `CCC(=O)OCCCN1C(=O)CCC12CCC(c1ccccc1)CC2` (centres undefined), the inhibition is 0.25% (inactive).

In the case of `CC12C(=O)N(c3ccccc3)C(=O)C1C(c1ccccc1)N1CCCN12` (centres undefined), the inhibition is 0.41% (inactive).

Regarding `CC(C)(C)OC(=O)NCCc1ccccc1/C=C/S(=O)(=O)NCc1ccc(F)cc1`, the inhibition was 1.57% (inactive).

In the case of `Cc1cc(C)c(C#N)c(SCc2ccc3c(c2)OCO3)n1`, the inhibition is -0.68% (inactive).

For the compound `CCCCC(=O)NNC(=S)NC(=O)C(c1ccccc1)c1ccccc1`, the inhibition was 1.95% (inactive).

With `C=CCOC/C=C/C#CCN(CC=C)Cc1ccc(OC)cc1OC`, the inhibition is -0.84% (inactive).

`CCOC(=O)[C@]12CCCCC/C=C\1N(Cc1ccc(OC)cc1)C(=O)[C@H]2CC(=O)N1CCOCC1`: the inhibition is -0.25% (inactive).

In the case of `COC(=O)[C@]12C[C@H](CC(=O)NCc3ccccc3)C(=O)N(CCc3ccc(OC)c(OC)c3)C1=C[C@H](C(C)(C)C)O[C@@H]2C`, the inhibition was 7.1% (inactive).

Turning to `COc1ccc(CCC(=O)OCC(=O)Nc2ccc(C)c(S(=O)(=O)N(C)C)c2)cc1`, the inhibition is 0.46% (inactive).

Turning to `CCOC(=O)[C@]12CCCCC/C=C\1N(Cc1ccc(OC)cc1)C(=O)[C@H]2CC(=O)NCCCN1CCCC1=O`, the inhibition is 5.47% (inactive).

Regarding `Cc1ccc(C)c(NC(=O)CCS(=O)(=O)c2ccccc2)c1`, the inhibition was -3.15% (inactive).

For the compound `CN(C)CC(=O)N[C@@H]1C[C@@H]2O[C@H](CO)CC[C@@H]2O[C@@H]1CCc1ccc(C#Cc2ccccc2)cc1`, the inhibition was 3.01% (inactive).

Regarding `Cc1cc(NC(=O)CN2C(=O)NC(CCc3ccccc3)C2=O)no1` (centres undefined), the inhibition was -0.8% (inactive).

As to `O=C(Cc1ccc(Cl)c(Cl)c1)Nc1ccc(SC(F)F)cc1`, the inhibition is 8.77% (active).

Consider `COc1cccc(/C=C2\CC3(OC(C)=O)CCCN2C3)c1` (centres undefined), for which the inhibition was 3.86% (inactive).

As for `CNC(=S)N/N=C/c1ccc(OCc2ccccc2)c(Br)c1`, the inhibition was -1.43% (inactive).

On to `O=C(Nc1cccc(Cl)c1)OC1CC2CC1[C@H]1CCCCN1[C@H]2Cc1ccccc1` (some centres undefined), for which the inhibition was -2.76% (inactive).

In the case of `CCCCn1nnnc1C(c1cccc(OC)c1OC)N1CCN(C/C=C/c2ccccc2)CC1` (centres undefined), the inhibition is 3.3% (inactive).

On to `O=C(NC1CCC1)c1ccc(C#Cc2cccc(F)c2)c[n+]1[O-]`, for which the inhibition was -5.18% (inactive).

For `Cc1ccc(Cn2cc(CN3[C@@H](C)COc4cc(Br)ccc4S3(=O)=O)nn2)cc1`, the inhibition was -2.3% (inactive).

As to `CCCCn1ccnc1C(=O)c1cccc(S(=O)(=O)N2c3ccccc3CC2C)c1` (centres undefined), the inhibition was 11.1% (active).

Consider `O=C(NN1C(=O)C2C3C=CC(O3)C2C1=O)c1ccccc1` (centres undefined), for which the inhibition is 0.75% (inactive).

For the compound `C[C@@]12C(=O)N(c3cccc(Br)c3)C(=O)N1[C@H](c1ccc(Cl)cc1)[C@@H]1C(=O)N(C3CCCCC3)C(=O)[C@@H]12`, the inhibition was 13.3% (active).

As for `COC(=O)[C@]1(C#N)CC(=O)N(CC2CCCCC2)[C@@H]1c1ccccc1`, the inhibition was 4.54% (inactive).

For `Cc1cc(NS(=O)(=O)c2ccc(NC(=O)CSc3nnc(SCc4ccc(F)cc4)s3)cc2)nc(C)n1`, the inhibition was 2.06% (inactive).

Take `Cc1c(C)c2ccc(OCC(=O)N3CCN(c4cccc(Cl)c4)CC3)cc2oc1=O`: the inhibition is -9.1% (inactive).

`CCOc1ccc(Nc2nc(Cc3nnc(SCC(=O)NC4CCCC4)n3C)cs2)cc1`: the inhibition is -1.2% (inactive).

As to `CCOc1ccc(Oc2c(Cl)cnn(-c3ccc(C)cc3)c2=O)cc1`, the inhibition is -4.44% (inactive).

Consider `O=C1NC(=O)C(c2ccc(Cl)cc2)N1` (centres undefined), for which the inhibition is 35.4% (active).
